The results in this text go back to ChEMBL document CHEMBL3988442, “University of Dundee, Small-Polar-MMV Screening Library” (2021).

Screen size: about 53,000 compounds; about 900 (1.7%) showed an effect of 50% or more. This is one part of a sample in which strong results are shown more often than they occur.

The test deals with Mycobacterium tuberculosis. Nature of the test: Cornell - Phenotypic assay to identify agents that inhibit growth of Mycobacterium tuberculosis. Type of test: functional. Also noted: scale not given: direction of the effect not stated beside the values. The settings on record: 10 mM as filed; unlikely as a test dose.
Turning to `Cc1nnc2ccc(N3CCC4(CCOC4)C3)nn12` (centres undefined), the “Percent Effect” value is given as 16.18%. Turning to `CSc1nnc(N(CCC#N)CCC#N)s1`, the “Percent Effect” value came out at 7.045%. As to `Cc1ncc(C(=O)OCC2CCN(c3ccccc3)C2)s1` (centres undefined), the “Percent Effect” value is -13.58%.

For `O=C(NCCCOCC1CCCO1)c1cccnc1N1CCOCC1` (centres undefined), the “Percent Effect” value is -37.06%. As for `Cc1cnc(-c2nc(NC3CC3)ncc2-c2cc(C)no2)cn1`, the figure is -18.55%.

With `Cc1nccn1CCCn1cncc1-c1ccc2c(c1)CCC(C)N2C.Cl` (centres undefined), the “Percent Effect” value is recorded as 54.25%. As for `CN1CCC2(CC1)C(=O)N(CC1CC1)c1ccccc12.O=C(O)C(F)(F)F`, the figure is 8.295%. As for `CC(C)c1cc(C(=O)N2CCN(c3ncc4c(n3)CCOC4)CC2)on1`, the figure is -0.8267%; as for `CN1CC2(CCCN(Cc3cccc(Oc4ccccc4)c3)C2)OC1=O` (centres undefined), 2.197%. In the case of `Cc1noc(C)c1CNC(=O)NCCC(=O)N1CCCc2ccccc21`, the “Percent Effect” value is -5.48%. As for `CN(Cc1ccsc1)C(=O)Cn1c(CS(C)(=O)=O)nc2ccccc21`, the figure is 17.82%; as for `Cc1nc(N2CCC(CC(=O)N3CCCC3)CC2)c2cnn(C)c2n1`, 3.468%. Consider `CN1C[C@@H](C(=O)NC(C)(C)C)[C@@]2(COc3ccc(F)cc3C2=O)C1`, for which the “Percent Effect” value was 28.72%. The value for `Cc1occc1C(=O)N1CCCC(C2=Nc3ccccc3S(=O)(=O)N2)C1` (centres undefined) was 60.62%; that for `COCc1cc(N(C)Cc2c(C)nn(C)c2C)n2nccc2n1` was -21.67%.

Regarding `CCOc1ccccc1CCNC(=O)NCC(O)c1ccsc1` (centres undefined), the “Percent Effect” value is reported as 26.35%. As for `CC(C)CCC(=O)N(C)CC(=O)Nc1ccc(Br)cn1`, the figure is -12.94%; as for `CCCNC(=O)C(C)N1CCC(C(=O)Nc2cnn(CC)c2)CC1` (centres undefined), -1.052%; as for `COc1c(C)cnc(CN(C)C(=O)Nc2ccc3c(c2)CCO3)c1C`, 65.58%. As for `Cc1cc(-c2cnc(NC3CCCCC3)nc2-c2ccco2)on1`, the figure is 97.15%.

With `O=C(O)C(F)(F)F.O=C(O)C(F)(F)F.c1cncc(-c2ccc3c(c2)CCC32CCN(Cc3nccs3)CC2)c1`, the “Percent Effect” value stood at 61.89%. As for `Cc1cc(N2CCC(Cc3ccncc3)C2)ncn1` (centres undefined), the “Percent Effect” value is given as -20.77%. As for `c1ccc2c(c1)CCN(c1nc(-c3ccncc3)nc3c1CCNC3)C2`, the figure is 18.38%; as for `Cc1nc(C)c(C(=O)N2CCc3ccc(F)cc3C2C)o1` (centres undefined), 37.91%; as for `Cc1nn(C)c(N(C)C)c1CNCC(O)c1ccccc1` (centres undefined), -2.094%. On to `CC(=O)N1CCCC1c1cccc(Oc2ccccc2F)n1` (centres undefined), for which the “Percent Effect” value is 16.34%. As for `COc1cccc(C2CC(=O)Nc3nc(N4CCOCC4)sc32)c1OC` (centres undefined), the figure is 84.05%; as for `COCC1COCCC12CCN(C(=O)COc1ccccc1C)CC2` (centres undefined), -10.81%. Regarding `CO[C@@H]1CCN(c2nnc(C)s2)C[C@@H]1Cc1cccc(C)c1.O=C(O)C(F)(F)F`, the “Percent Effect” value is 41.6%.

Regarding `COc1ccc(S(=O)(=O)N2CCOC(C)(C(N)=O)C2)cc1` (centres undefined), the “Percent Effect” value came to 55.81%. The value for `O=C(c1cc(C2CC2)on1)N1CCC(Oc2ncccc2Br)CC1` was 83.65%; that for `CCOCC1CN(C(=O)c2ccnnc2)Cc2cnn(CC)c21.O=C(O)C(F)(F)F` (centres undefined) was 10.27%.

In the case of `CN(C)Cc1cccc(-c2cccnc2C(=O)NCc2ccco2)c1`, the “Percent Effect” value worked out at 0.1793%. As for `CNc1ncc(-c2csc(NC(=O)C[C@H]3COCCN3)n2)cn1.Cl`, the figure is -17.99%.
